Data as given in PubChem BioAssay (Tox21).
Records with an inconclusive call do not appear. A call without a number means that no potency is given here. Active and inactive are the calls of the source. Unless noted, the call rests on the fitted dose curve; in most records, active means well fitted curve in the direction sought with a large enough effect in the repeat runs; inconclusive means weak or mixed curves; inactive means no such curve, though single readings can be large; an effect the other way counts as inactive or inconclusive.

Legend:
[1] = qHTS assay to identify small molecule antagonists of the thyroid receptor (TR) signaling pathway (AID 743065); further: series mostly up to about 70 µM; nearly all actives have a fitted effect of over 55% in size
Procedure, shortened: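 GH3.TRE-Luc rat pituitary cells (two TREs driving luciferase) were dosed with compound, then stimulated with 1 nM T3 (final) for 23.5 h at 37 C. ONE-Glo luminescence was the read-out, with CellTiter-Fluor fluorescence as the cytotoxicity counter-screen.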

[2] = test system: thyroid hormone receptor (rat, GH3 cells); experiment: qHTS assay to identify small molecule agonists of the thyroid receptor (TR) signaling pathway (AID 743066; calls by dose curve)
[3] = qHTS assay to identify small molecule antagonists of the estrogen receptor alpha (ER-alpha) signaling pathway - cell viability counter screen (AID 743074; calls by dose curve;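 further: HEK293 cells carrying ER-alpha-UAS-bla reporter stimulated with 17beta-estradiol; nearly all actives have a fitted effect of over 45% in size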; further: potency means the concentration at half of the fitted maximal effect)
[4] = qHTS assay to identify small molecule antagonists of the estrogen receptor alpha (ER-alpha) signaling pathway using the BG1 cell line - cell viability counter screen (AID 743081);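 further: compound given together with 17beta-estradiol as the ER stimulus; series mostly up to about 70 µM; nearly all actives have a fitted effect of over 45% in size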
[5] = target: Aromatase (Homo sapiens) (UniProt P11511); experiment: qHTS assay to identify aromatase inhibitors (AID 743083); further: series mostly up to about 70 µM; nearly all actives have a fitted effect of over 55% in size
Aromatase (Homo sapiens), sequence (P11511 whole entry, looked up): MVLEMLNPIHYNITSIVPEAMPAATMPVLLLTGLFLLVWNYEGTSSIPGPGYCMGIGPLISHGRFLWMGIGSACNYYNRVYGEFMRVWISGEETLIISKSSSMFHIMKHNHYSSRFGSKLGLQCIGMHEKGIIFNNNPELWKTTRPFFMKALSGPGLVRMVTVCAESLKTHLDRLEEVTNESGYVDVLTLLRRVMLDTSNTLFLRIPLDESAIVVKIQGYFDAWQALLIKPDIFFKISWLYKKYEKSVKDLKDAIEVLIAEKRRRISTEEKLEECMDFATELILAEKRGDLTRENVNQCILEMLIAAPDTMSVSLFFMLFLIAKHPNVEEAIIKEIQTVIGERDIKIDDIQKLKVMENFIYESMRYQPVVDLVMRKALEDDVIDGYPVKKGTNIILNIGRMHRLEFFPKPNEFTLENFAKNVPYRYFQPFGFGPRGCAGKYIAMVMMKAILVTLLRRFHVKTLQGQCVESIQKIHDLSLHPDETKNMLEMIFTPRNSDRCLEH

[6] = qHTS assay to identify aromatase inhibitors - cell viability counter screen (AID 743084);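 further: cells stimulated with testosterone during compound exposure; nearly all actives have a fitted effect of over 55% in size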

| SMILES | Potency [1] | Potency [2] | Potency [3] | outcome [4] | outcome [5] | Potency [6] |
| --- | --- | --- | --- | --- | --- | --- |
| CC(C)c1ccccc1O | inactive | inactive | inactive | inactive | inactive | inactive |
| CCCCCCCCCOCC1CO1 (configuration not stated) | inactive | inactive | inactive | inactive |  | inactive |
| CCCC(C)CC (configuration not stated) | inactive | inactive | inactive | inactive | inactive | inactive |
| O=C1NC2NC(=O)NC2N1 (configuration not stated) | inactive | inactive | inactive | inactive | inactive | inactive |
| O=C(c1ccc2c(c1)C(=O)OC2=O)c1ccc2c(c1)C(=O)OC2=O | inactive | inactive | inactive | inactive | inactive | inactive |
| C1CCN2C[C@@H]3C[C@@H](CN4CCCC[C@@H]34)[C@H]2C1 | inactive | inactive | inactive |  | inactive | inactive |
| C1=CCC(c2ccccc2)CC1 (configuration not stated) | inactive | inactive | inactive | inactive | inactive | inactive |
| CCC1Nc2cc(Cl)c(S(N)(=O)=O)cc2S(=O)(=O)N1 (configuration not stated) | inactive | inactive | inactive |  | inactive | inactive |
| CC(C)COC(=O)COc1ccc(Cl)cc1Cl | inactive | inactive | inactive | inactive | inactive | inactive |
| CCCCCCCC[Si](OCC)(OCC)OCC | inactive | inactive | 54.9 µM (active) | inactive | inactive | inactive |
| CC(C)COC(=O)CCCCC(=O)OCC(C)C | inactive | inactive | inactive | inactive | inactive | inactive |
| C[C@@H]1C[C@H]2[C@@H]3C[C@H](F)C4=CC(=O)C=C[C@]4(C)[C@@]3(F)[C@@H](O)C[C@]2(C)[C@@]1(O)C(=O)CO | inactive | inactive | inactive | inactive | inactive | inactive |
| Cc1ccccc1N1CCN(CCc2nnc3n2CCCC3)CC1 | inactive | inactive | inactive | inactive | inactive | inactive |
| CCOC(=O)CC(CC(=O)OCC)(OC(C)=O)C(=O)OCC | inactive | inactive | inactive | inactive | inactive | inactive |
| CCCCC(C)C(=O)O (configuration not stated) | inactive | inactive | inactive | inactive | inactive | inactive |
